Screening data as filed in PubChem.
Only a selection was taken, and hits are over-represented in it overall.
STK33 kin inh – human STK33 kinase inhibition. 27,000 tested, 0.44% active. inhibition, % at 12.5 µM. ADP-Glo luminescence, MBP substrate. Q9BYT3; in the data active = inhibition above about 20%
Target sequence (Q9BYT3 whole entry, looked up): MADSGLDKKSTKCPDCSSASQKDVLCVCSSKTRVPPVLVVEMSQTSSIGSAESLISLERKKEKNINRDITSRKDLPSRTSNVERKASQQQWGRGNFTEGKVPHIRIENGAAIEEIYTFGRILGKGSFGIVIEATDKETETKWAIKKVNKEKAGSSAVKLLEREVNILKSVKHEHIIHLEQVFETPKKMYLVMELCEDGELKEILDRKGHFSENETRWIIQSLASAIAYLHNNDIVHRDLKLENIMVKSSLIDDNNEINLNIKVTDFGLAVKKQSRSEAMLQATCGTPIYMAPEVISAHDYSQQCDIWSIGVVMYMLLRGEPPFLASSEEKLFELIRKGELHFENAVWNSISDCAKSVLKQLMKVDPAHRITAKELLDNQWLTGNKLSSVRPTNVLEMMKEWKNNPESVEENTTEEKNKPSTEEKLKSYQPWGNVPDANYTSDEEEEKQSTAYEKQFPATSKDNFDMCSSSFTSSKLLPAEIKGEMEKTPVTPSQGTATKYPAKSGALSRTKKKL
ID4 SMM – binds human ID4 protein on microarray | P47928 | small molecule microarray, Flag-ID4 binding, fluorescence F/B | calls only | 31,000 tested, 1.2% active; call rule not given here;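 also: a binder raises fluorescence above local background on the spot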
Target sequence (P47928 whole entry, looked up): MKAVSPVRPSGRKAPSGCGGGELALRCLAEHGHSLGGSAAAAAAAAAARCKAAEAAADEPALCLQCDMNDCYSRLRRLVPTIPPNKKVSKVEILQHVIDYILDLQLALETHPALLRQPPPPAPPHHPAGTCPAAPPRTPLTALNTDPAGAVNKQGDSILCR
Of the large screens only hits and unclear results are named; the others gave an inactive call.

C[C@@H]1CN([C@H](C)CO)C(=O)c2cc(-c3cccc(F)c3)cnc2O[C@@H]1CN(C)C(=O)C1CCOCC1	none (no result: STK33 kin inh)
C[C@H]1CN([C@@H](C)CO)C(=O)c2cc(C3=CCCC3)cnc2O[C@@H]1CN(C)S(C)(=O)=O	none (no result: STK33 kin inh)
C[C@H]1CCCCO[C@@H](CN(C)C)[C@@H](C)CN([C@@H](C)CO)C(=O)c2cc(NC(=O)CCCN(C)C)ccc2O1	none (no result: STK33 kin inh)
C[C@H](CO)N1C[C@H](C)[C@@H](CN(C)S(=O)(=O)c2cccs2)Oc2ccc(NC(=O)CCCN(C)C)cc2C1=O	ID4 SMM active (no result: STK33 kin inh)
C[C@H](CO)N1C[C@H](C)[C@H](CN(C)S(=O)(=O)c2cn(C)cn2)Oc2ccc(NC(=O)CCCN(C)C)cc2C1=O	none (no result: ID4 SMM)
C[C@@H]1CN([C@H](C)CO)C(=O)c2cc(C3=CCCCC3)cnc2O[C@@H]1CN(C)Cc1ccccc1F	none (no result: STK33 kin inh)
C[C@@H]1CN([C@H](C)CO)C(=O)c2cc(C3=CCCCC3)cnc2O[C@H]1CN(C)C(=O)Cc1ccccc1	none (no result: STK33 kin inh)
CC(C)n1cnc2c(Nc3cccc(Cl)c3)nc(NCCO)nc21	STK33 kin inh 90 (no result: ID4 SMM)
C[C@@H]1CCCCO[C@@H](CN(C)S(=O)(=O)c2cccs2)[C@@H](C)CN([C@@H](C)CO)C(=O)c2cc(NC(=O)CCCN(C)C)ccc2O1	ID4 SMM active (no result: STK33 kin inh)
C[C@@H]1CCCCO[C@@H](CN(C)C(=O)CCC(F)(F)F)[C@H](C)CN([C@@H](C)CO)C(=O)c2cc(NS(C)(=O)=O)ccc2O1	none (no result: STK33 kin inh)
COc1ccccc1-c1cnc2c(c1)C(=O)N([C@@H](C)CO)C[C@@H](C)[C@H](CN(C)CC1CCOCC1)O2	none (no result: STK33 kin inh)
C[C@@H]1CN([C@H](C)CO)C(=O)c2cc(-c3ccncc3)cnc2O[C@@H]1CN(C)C(=O)C1CCOCC1	ID4 SMM active (no result: STK33 kin inh)
COc1ccc(C(=O)NCC(=O)Nc2cc(OC)ccc2OC)cc1	ID4 SMM active
O=C(CSc1nnc(-c2cnccn2)n1-c1ccccc1)Nc1ccc(Br)cc1	none
C[C@H](CO)N1C[C@H](C)[C@H](CN(C)Cc2ccncc2)Oc2ncc(-c3ccccc3)cc2C1=O	none
CNC[C@H]1Oc2ncc(C3=CCCCC3)cc2C(=O)N([C@@H](C)CO)C[C@H]1C	ID4 SMM active (no result: STK33 kin inh)
CC[C@H](CO)Nc1nc(NCc2ccccc2)c2ncn(C(C)C)c2n1	none
c1cc(-c2cnn3cc(-c4ccc(OCCN5CCCCC5)cc4)cnc23)ccn1	ID4 SMM active (no result: STK33 kin inh)
C[C@H]1CN([C@@H](C)CO)C(=O)Cc2cc(NC(=O)Nc3ccc(F)cc3)ccc2O[C@@H]1CN(C)C(=O)Nc1ccc(C(F)(F)F)cc1	none (no result: ID4 SMM)
CNC[C@H]1Oc2cc(C3=CCCC3)ccc2S(=O)(=O)N([C@H](C)CO)C[C@@H]1C	none (no result: STK33 kin inh)
C[C@@H]1CN([C@H](C)CO)C(=O)c2cc(C3=CCCC3)cnc2O[C@H]1CN(C)C(=O)Cc1ccncc1	ID4 SMM active (no result: STK33 kin inh)
C[C@H]1CN([C@@H](C)CO)C(=O)c2ccccc2-c2ccccc2CO[C@@H]1CN(C)C(=O)[C@@H]1CCCN1C	none (no result: STK33 kin inh)
C[C@@H]1CN([C@@H](C)CO)C(=O)c2cc(NC(=O)CCCN(C)C)ccc2O[C@@H](C)CCCCO[C@@H]1CN(C)S(=O)(=O)c1cn(C)cn1	ID4 SMM active (no result: STK33 kin inh)
COc1ccc(OC)c(NC(=O)CNC(=O)c2ccc(C(C)(C)C)cc2)c1	none
C[C@@H]1CN([C@@H](C)CO)C(=O)c2cc(-c3ccncc3)cnc2O[C@H]1CN(C)Cc1ccc(Oc2ccccc2)cc1	ID4 SMM active (no result: STK33 kin inh)
O=c1c(C(F)(F)F)cccn1Cc1ccccc1	none (no result: ID4 SMM)
O=C(C[C@@H]1C=C[C@@H](NC(=O)Nc2ccccc2F)[C@@H](CO)O1)NCc1ccc(F)cc1	none (no result: STK33 kin inh)
C[C@H]1CN([C@@H](C)CO)C(=O)c2cc(NC(=O)Cn3cnnn3)ccc2O[C@@H]1CN(C)Cc1ccc2c(c1)OCO2	none (no result: ID4 SMM)
C[C@@H]1CN([C@@H](C)CO)C(=O)c2cc(NC(=O)CCCN(C)C)ccc2O[C@@H]1CN(C)S(=O)(=O)c1cccs1	none (no result: ID4 SMM)
COc1ccc(C(=O)CSc2n[nH]c(-c3ccc(C)cc3)n2)cc1	ID4 SMM active
C[C@H]1CN([C@@H](C)CO)C(=O)c2cc(C#Cc3ccccc3F)cnc2O[C@@H]1CN(C)C(=O)C1CCC1	none (no result: STK33 kin inh)
C[C@@H]1CN([C@@H](C)CO)C(=O)c2cc(-c3ccc(C(=O)N(C)C)cc3)cnc2O[C@H]1CN(C)C	none (no result: STK33 kin inh)
C[C@@H]1CN([C@@H](C)CO)C(=O)Cc2cc(NC(=O)CCCN(C)C)ccc2O[C@@H]1CN(C)C	none (no result: STK33 kin inh)
C[C@H]1CN([C@@H](C)CO)C(=O)c2cc(C3=CCCCC3)cnc2O[C@H]1CN(C)S(=O)(=O)c1cn(C)cn1	ID4 SMM active (no result: STK33 kin inh)
C[C@@H]1CN([C@@H](C)CO)C(=O)c2cc(NC(=O)c3ccncc3)ccc2O[C@@H]1CN(C)C	none (no result: STK33 kin inh)
C[C@@H]1CN([C@H](C)CO)C(=O)c2cc(-c3ccncc3)cnc2O[C@H]1CN(C)C(=O)NC1CCCC1	ID4 SMM active (no result: STK33 kin inh)
O=C1C=CC(O)(/C=C/C(=O)OC[C@H]2O[C@@H](Oc3ccc(O)cc3)[C@H](O)[C@@H](OC(=O)/C=C/C3(O)C=CC(=O)C=C3)[C@@H]2O)C=C1	STK33 kin inh 52
C[C@@H]1CCCCO[C@H](CN(C)S(=O)(=O)c2cccs2)[C@@H](C)CN([C@H](C)CO)C(=O)c2cc(NC(=O)CCC(F)(F)F)ccc2O1	none (no result: ID4 SMM)
CNC[C@H]1Oc2ncc(C#Cc3cccc(OC)c3)cc2C(=O)N([C@@H](C)CO)C[C@H]1C	none (no result: STK33 kin inh)
COc1ccc(OCC(=O)Nc2cccc(Cl)c2N2CCOCC2)cc1	none
CNC[C@@H]1Oc2ncc(C#Cc3ccc(OC)c(OC)c3)cc2C(=O)N([C@H](C)CO)C[C@@H]1C	ID4 SMM active
O=C(Nc1ccc(S(=O)(=O)N2CCOCC2)cc1)c1cc(-c2ccncc2)nc2c(Cl)cccc12	none
CNC[C@@H]1Oc2ncc(C3=CCCCC3)cc2C(=O)N([C@H](C)CO)C[C@@H]1C	none (no result: STK33 kin inh)
O=c1[nH]c(SCc2ccccc2[N+](=O)[O-])nc2ccccc12	none
COc1ccc(C)cc1NC(=O)CSc1n[nH]c(-c2ccc(Cl)cc2)n1	none
C[C@H]1CN([C@@H](C)CO)C(=O)Cc2cc(NC(=O)Cc3ccccc3)ccc2O[C@H]1CN(C)C(=O)Nc1ccccc1	ID4 SMM active
Cc1ccc(-c2nc(SCC(=O)c3ccccc3)n[nH]2)cc1	none
O=C(/C=C/c1ccc(O)cc1)OC[C@H]1O[C@@H](Oc2cc(O)c3c(c2)OC(c2ccc(O)cc2)CC3=O)[C@H](O)[C@@H](OC(=O)/C=C/c2ccc(O)cc2)[C@@H]1O (stereo not given in full)	none
C[C@@H]1CN([C@@H](C)CO)C(=O)Cc2cc(NC(=O)CCCN(C)C)ccc2O[C@H]1CN(C)C(=O)Nc1ccc(F)cc1	ID4 SMM active (no result: STK33 kin inh)
C/C=C/c1cnc2c(c1)C(=O)N([C@@H](C)CO)C[C@H](C)[C@@H](CN(C)Cc1ccccc1)O2	none (no result: STK33 kin inh)
Cc1ccc2nc(-c3ccccn3)cc(C(=O)Nc3ccc(S(=O)(=O)N4CCOCC4)cc3)c2c1	ID4 SMM active
C[C@H](CO)N1C[C@H](C)[C@@H](CN(C)C(=O)Nc2ccccc2)Oc2ccc(NC(=O)Cc3ccccc3)cc2CC1=O	none (no result: STK33 kin inh)
CCCCOc1ccc(C(=O)CCN2CCCCC2)cc1	none (no result: ID4 SMM)
CC(C)NC(=O)Nc1ccc2c(c1)CC(=O)N([C@@H](C)CO)C[C@H](C)[C@@H](CN(C)Cc1ccccc1)O2	none (no result: ID4 SMM)
C[C@@H]1CN([C@H](C)CO)C(=O)c2cccc(NC(=O)C3CCCCC3)c2O[C@H]1CN(C)CC1CC1	none (no result: STK33 kin inh)
Cc1noc(C)c1NC(=O)N(C)C[C@@H]1OCc2ccccc2-c2c(n(C)c3ccccc23)C(=O)N([C@@H](C)CO)C[C@@H]1C	none (no result: STK33 kin inh)
